The values that follow come from the supplement of paper PMC10849652.

The full data set covers some 8,800 targets. This sample favours those with a hit. About 0.5% of all pairs of compound and target were hits. Values without a mark were called inactive.

Sequence of UniProt Q9BTE3 (Q9BTE3 whole entry, looked up): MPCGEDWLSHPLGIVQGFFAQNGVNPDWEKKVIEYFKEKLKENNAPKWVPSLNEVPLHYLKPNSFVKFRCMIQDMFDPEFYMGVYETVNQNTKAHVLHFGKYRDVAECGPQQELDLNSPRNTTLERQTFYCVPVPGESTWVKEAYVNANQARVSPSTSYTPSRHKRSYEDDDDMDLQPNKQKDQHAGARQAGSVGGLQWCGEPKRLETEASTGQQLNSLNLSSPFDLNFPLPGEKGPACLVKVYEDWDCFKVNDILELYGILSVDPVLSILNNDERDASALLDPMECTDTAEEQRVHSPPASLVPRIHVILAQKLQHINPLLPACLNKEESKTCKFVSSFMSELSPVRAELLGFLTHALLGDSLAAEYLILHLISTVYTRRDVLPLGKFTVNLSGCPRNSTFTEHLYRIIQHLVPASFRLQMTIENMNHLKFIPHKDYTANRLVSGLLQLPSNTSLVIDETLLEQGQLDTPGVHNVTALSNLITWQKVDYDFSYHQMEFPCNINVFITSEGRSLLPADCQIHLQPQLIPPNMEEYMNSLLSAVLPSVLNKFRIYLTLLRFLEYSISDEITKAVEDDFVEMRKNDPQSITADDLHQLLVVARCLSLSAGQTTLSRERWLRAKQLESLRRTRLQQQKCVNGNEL
Sequence of UniProt Q09328 (Q09328 whole entry, looked up): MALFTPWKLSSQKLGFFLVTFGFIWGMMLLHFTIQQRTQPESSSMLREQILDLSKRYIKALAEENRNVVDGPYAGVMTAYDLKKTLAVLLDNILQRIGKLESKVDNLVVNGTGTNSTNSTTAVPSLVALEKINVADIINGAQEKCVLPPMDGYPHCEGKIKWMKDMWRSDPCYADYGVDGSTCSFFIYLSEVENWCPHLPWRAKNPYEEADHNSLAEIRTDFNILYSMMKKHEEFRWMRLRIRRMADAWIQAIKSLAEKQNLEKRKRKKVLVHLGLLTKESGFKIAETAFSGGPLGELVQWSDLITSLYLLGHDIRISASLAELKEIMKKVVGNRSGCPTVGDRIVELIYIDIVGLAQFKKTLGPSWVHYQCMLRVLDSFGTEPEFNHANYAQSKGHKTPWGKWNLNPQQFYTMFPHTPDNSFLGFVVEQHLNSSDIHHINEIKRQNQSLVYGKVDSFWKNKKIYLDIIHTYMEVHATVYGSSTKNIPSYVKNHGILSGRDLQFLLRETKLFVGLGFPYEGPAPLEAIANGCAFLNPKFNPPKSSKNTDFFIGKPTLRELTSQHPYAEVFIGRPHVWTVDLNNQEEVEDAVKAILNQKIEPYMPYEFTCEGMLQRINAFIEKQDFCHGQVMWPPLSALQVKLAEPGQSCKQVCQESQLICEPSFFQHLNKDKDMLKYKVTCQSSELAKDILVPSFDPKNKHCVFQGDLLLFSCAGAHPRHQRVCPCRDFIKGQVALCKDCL
Sequence of UniProt O15021 (O15021 whole entry, looked up): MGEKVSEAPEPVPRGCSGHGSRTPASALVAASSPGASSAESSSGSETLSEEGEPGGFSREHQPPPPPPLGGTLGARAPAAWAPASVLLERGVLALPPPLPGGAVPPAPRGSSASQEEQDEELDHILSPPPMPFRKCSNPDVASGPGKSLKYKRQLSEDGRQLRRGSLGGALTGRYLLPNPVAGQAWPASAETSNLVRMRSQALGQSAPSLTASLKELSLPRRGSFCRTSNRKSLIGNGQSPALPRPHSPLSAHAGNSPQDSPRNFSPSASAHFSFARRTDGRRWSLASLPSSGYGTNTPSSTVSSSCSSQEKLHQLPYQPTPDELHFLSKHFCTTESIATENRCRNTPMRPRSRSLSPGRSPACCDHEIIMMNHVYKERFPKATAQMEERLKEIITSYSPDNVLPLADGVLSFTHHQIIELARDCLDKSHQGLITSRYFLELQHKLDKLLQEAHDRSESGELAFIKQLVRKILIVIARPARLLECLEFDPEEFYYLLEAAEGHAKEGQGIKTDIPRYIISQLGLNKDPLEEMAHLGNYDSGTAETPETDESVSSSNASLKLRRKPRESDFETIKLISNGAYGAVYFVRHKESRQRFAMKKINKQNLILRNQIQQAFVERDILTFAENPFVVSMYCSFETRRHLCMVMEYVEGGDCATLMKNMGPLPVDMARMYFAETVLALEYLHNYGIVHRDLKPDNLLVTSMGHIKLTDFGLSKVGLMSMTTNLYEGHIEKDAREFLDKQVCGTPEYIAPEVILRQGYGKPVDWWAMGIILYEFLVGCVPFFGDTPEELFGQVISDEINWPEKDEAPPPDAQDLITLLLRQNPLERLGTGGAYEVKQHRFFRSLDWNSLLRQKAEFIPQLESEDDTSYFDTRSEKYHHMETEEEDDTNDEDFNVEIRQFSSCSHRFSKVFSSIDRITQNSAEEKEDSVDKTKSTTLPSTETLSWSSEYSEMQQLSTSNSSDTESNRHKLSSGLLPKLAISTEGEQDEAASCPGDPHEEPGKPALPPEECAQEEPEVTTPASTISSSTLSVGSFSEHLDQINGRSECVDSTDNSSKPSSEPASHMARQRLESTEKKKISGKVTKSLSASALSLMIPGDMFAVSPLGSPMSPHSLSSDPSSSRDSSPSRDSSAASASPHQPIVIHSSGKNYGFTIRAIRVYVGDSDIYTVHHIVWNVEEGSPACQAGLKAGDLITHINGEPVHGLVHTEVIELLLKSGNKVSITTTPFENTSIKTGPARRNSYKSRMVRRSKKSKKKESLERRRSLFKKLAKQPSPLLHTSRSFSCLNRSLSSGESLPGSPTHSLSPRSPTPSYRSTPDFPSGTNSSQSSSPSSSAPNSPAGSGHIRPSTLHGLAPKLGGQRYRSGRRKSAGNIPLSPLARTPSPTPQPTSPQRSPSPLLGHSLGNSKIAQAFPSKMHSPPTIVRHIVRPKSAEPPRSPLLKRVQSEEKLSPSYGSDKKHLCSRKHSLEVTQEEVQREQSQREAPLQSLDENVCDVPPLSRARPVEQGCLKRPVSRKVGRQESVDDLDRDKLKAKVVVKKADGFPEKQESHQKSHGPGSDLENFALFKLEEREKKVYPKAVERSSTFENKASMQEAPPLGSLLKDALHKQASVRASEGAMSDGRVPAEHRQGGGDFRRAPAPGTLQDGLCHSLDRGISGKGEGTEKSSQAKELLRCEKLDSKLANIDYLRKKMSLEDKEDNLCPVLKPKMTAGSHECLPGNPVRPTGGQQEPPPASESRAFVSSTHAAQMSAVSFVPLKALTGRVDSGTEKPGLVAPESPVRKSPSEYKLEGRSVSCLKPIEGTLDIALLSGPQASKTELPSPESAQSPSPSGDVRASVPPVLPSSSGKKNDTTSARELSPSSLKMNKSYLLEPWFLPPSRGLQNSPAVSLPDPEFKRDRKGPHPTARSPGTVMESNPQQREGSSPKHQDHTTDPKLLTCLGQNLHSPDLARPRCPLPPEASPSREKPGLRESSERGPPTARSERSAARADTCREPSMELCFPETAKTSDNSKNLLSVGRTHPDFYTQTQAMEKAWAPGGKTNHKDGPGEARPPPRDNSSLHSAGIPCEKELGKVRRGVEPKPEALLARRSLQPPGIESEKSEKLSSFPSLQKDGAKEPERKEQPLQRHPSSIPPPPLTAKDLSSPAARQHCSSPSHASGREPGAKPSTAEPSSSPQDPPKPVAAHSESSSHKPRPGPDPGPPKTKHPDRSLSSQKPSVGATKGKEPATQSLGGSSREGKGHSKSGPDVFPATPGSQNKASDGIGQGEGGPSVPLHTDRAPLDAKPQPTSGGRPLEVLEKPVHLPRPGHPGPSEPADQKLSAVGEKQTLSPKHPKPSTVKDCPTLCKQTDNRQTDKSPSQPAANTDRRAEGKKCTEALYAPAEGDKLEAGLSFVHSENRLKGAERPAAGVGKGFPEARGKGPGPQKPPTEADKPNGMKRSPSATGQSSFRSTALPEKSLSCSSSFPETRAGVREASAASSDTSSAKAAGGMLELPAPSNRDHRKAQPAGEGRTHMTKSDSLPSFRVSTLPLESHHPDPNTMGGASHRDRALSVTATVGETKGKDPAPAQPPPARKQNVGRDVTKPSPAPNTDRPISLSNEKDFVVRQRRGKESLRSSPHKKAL
Sequence of UniProt Q9NVC6 (Q9NVC6 whole entry, looked up): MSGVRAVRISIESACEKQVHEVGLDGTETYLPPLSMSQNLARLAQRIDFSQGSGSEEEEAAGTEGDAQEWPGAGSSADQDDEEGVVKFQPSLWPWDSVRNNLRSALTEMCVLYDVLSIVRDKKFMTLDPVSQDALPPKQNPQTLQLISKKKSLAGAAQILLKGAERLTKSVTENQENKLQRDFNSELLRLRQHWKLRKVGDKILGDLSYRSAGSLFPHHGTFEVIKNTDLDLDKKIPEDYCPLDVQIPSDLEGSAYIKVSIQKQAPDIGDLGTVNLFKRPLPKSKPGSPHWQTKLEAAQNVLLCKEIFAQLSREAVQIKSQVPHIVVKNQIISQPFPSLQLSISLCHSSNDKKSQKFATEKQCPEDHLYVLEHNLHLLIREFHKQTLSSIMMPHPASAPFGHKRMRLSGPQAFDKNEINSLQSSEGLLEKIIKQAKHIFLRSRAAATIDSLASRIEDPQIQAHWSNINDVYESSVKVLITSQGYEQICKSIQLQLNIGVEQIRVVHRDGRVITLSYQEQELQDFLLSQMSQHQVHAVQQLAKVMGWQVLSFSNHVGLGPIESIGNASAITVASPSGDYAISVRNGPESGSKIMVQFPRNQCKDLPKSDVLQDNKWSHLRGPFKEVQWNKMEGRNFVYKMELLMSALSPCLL
Sequence of UniProt Q8N5J2 (Q8N5J2 whole entry, looked up): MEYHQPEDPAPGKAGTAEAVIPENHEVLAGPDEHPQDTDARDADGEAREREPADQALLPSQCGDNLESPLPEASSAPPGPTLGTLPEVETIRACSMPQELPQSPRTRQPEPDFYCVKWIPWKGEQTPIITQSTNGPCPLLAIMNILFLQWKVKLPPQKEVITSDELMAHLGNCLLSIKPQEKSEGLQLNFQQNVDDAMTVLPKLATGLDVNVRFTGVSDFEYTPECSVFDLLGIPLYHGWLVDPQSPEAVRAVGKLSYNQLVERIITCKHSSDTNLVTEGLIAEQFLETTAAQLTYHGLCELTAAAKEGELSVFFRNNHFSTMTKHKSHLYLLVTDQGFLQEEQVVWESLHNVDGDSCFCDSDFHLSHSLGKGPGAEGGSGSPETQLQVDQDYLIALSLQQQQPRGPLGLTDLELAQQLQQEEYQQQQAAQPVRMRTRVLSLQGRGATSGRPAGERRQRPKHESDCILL

Compound in one assay: C1=CC=C(C=C1)[C@H](COC2=CC3=C(C=C2)NC(=O)N3)NC(=O)C4=CC=CN(C4=O)CC5=CC(=C(C=C5)F)F
Description: log2 fold change, soluble protein after heating vs DMSO (PISA); higher = thermal stabilisation; K562 lysate, 10 uM; active = over 0.2 and 3.5 SD of the protein, either way, in both replicates (recomputed). The method in brief: (§1)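 A 30 min treatment with 10 μM compound was applied to crude K562 extract at 1 mg/mL protein in PBS pH 7.4 with 1 mM MgCl2. Heating for 3 min spanned 48°C-58°C, after which aliquots were pooled, adjusted to 0.5% NP-40 at 4°C and spun at 21,000xg for 90 min. TMTpro 16plex LC-MS/MS of the supernatant, with channel sums equalised, gave values recorded as log-two fold change in thermal stability against solvent controls, from duplicates.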
Turning to LIMK2 isoform 3 (UniProt P53671), the log2 fold change was -0.022.

Regarding MAPK1 (UniProt P28482), the log2 fold change is 0.045.

Regarding MAP4K2 (UniProt Q12851), the log2 fold change was -0.088.

For the target MAPK3 (UniProt P27361), the log2 fold change was 0.008.

Turning to LSG1 (UniProt Q9H089), the log2 fold change was 0.068.

For MED10 (UniProt Q9BTT4), the log2 fold change was 0.038.

In the case of KLC1 isoform 10 (UniProt Q07866), the log2 fold change is -0.094.

For KMT2A isoform 3 (UniProt Q03164), the log2 fold change is 0.043.

MAP4 isoform 5 (UniProt P27816): the log2 fold change is -0.065.

With MARCHF6 (UniProt O60337), the log2 fold change is -0.269.

Turning to MCMBP isoform 2 (UniProt Q9BTE3), the log2 fold change is 0.045.

Take KRIT1 (UniProt O00522): the log2 fold change was -0.026.

On to MICU2 (UniProt Q8IYU8), for which the log2 fold change is -0.132.

In the case of MAP7D3 (UniProt Q8IWC1), the log2 fold change was 0.056.

Consider KLC2 (UniProt Q9H0B6), for which the log2 fold change is -0.032.

Regarding KNL1 (UniProt Q8NG31), the log2 fold change is 0.009.

On to LIG4 (UniProt P49917), for which the log2 fold change is -0.04.

On to MICU1 isoform 3 (UniProt Q9BPX6), for which the log2 fold change was -0.018.

On to MAP4K4 isoform 3 (UniProt O95819), for which the log2 fold change is 0.022.

With MARF1 (UniProt Q9Y4F3), the log2 fold change is -0.052.

Consider KNSTRN (UniProt Q9Y448), for which the log2 fold change was 0.097.

For MGAT5 (UniProt Q09328), the log2 fold change is 0.088.

As for MPP5 (UniProt Q8N3R9), the log2 fold change was -0.044.

Consider LYN (UniProt P07948), for which the log2 fold change was -0.063.

As for LDAH isoform 2 (UniProt Q9H6V9), the log2 fold change is -0.119.

For the target MRPL12 (UniProt P52815), the log2 fold change was -0.084.

In the case of LARS2 (UniProt Q15031), the log2 fold change is -0.07.

Regarding MED17 (UniProt Q9NVC6), the log2 fold change was 0.009.

For KIF2A isoform 4 (UniProt O00139), the log2 fold change was 0.006.

On to MAP11 (UniProt Q8WVR3), for which the log2 fold change is -0.103.

Turning to MAST4 (UniProt O15021), the log2 fold change was 0.007.

Regarding MRPL28 (UniProt Q13084), the log2 fold change was -0.002.

As for MINDY1 isoform 3 (UniProt Q8N5J2), the log2 fold change was 0.017.

Turning to MIPEP (UniProt Q99797), the log2 fold change was 0.015.

Regarding MCMBP (UniProt Q9BTE3), the log2 fold change was -0.016.

MFF isoform 2 (UniProt Q9GZY8): the log2 fold change was 0.044.

KLHL12 isoform 2 (UniProt Q53G59): the log2 fold change is 0.152.

Take MAST2 (UniProt Q6P0Q8): the log2 fold change was -0.257.

Turning to MLST8 (UniProt Q9BVC4), the log2 fold change was -0.038.

Compound in a further assay: CC1=C(SC2=C1C(=N[C@H](C3=NN=C(N32)C)CC(=O)N)C4=CC=C(C=C4)Cl)C
The assay is described as above. The method in brief: as §1
With LIMK2 isoform 3 (UniProt P53671), the log2 fold change is -0.123.

With MAPK1 (UniProt P28482), the log2 fold change is -0.006.

Regarding MAP4K2 (UniProt Q12851), the log2 fold change is 0.053.

Turning to MAPK3 (UniProt P27361), the log2 fold change is 0.006.

For LSG1 (UniProt Q9H089), the log2 fold change is 0.038.

With MED10 (UniProt Q9BTT4), the log2 fold change was -0.033.

As for KLC1 isoform 10 (UniProt Q07866), the log2 fold change is -0.063.

For the target KMT2A isoform 3 (UniProt Q03164), the log2 fold change was 0.09.

Regarding MAP4 isoform 5 (UniProt P27816), the log2 fold change was 0.099.

In the case of MARCHF6 (UniProt O60337), the log2 fold change was -0.192.

In the case of MCMBP isoform 2 (UniProt Q9BTE3), the log2 fold change was 0.02.

As to KRIT1 (UniProt O00522), the log2 fold change was -0.041.

Turning to MICU2 (UniProt Q8IYU8), the log2 fold change was -0.069.

For the target MAP7D3 (UniProt Q8IWC1), the log2 fold change is 0.057.

Turning to KLC2 (UniProt Q9H0B6), the log2 fold change is 0.016.

Turning to KNL1 (UniProt Q8NG31), the log2 fold change was 0.003.

As to LIG4 (UniProt P49917), the log2 fold change is 0.083.

In the case of MICU1 isoform 3 (UniProt Q9BPX6), the log2 fold change is 0.027.

As for MAP4K4 isoform 3 (UniProt O95819), the log2 fold change was 0.029.

With MARF1 (UniProt Q9Y4F3), the log2 fold change is 0.013.

KNSTRN (UniProt Q9Y448): the log2 fold change is -0.057.

With MGAT5 (UniProt Q09328), the log2 fold change is -0.027.

As for MPP5 (UniProt Q8N3R9), the log2 fold change is 0.045.

As to LYN (UniProt P07948), the log2 fold change was -0.103.

In the case of LDAH isoform 2 (UniProt Q9H6V9), the log2 fold change is 0.018.

Take MRPL12 (UniProt P52815): the log2 fold change is 0.015.

Consider LARS2 (UniProt Q15031), for which the log2 fold change was -0.072.

Regarding MED17 (UniProt Q9NVC6), the log2 fold change is 0.021.

For the target KIF2A isoform 4 (UniProt O00139), the log2 fold change is -0.012.

MAP11 (UniProt Q8WVR3): the log2 fold change was 0.

As to MAST4 (UniProt O15021), the log2 fold change was -0.019.

Regarding MRPL28 (UniProt Q13084), the log2 fold change was -0.062.

On to MINDY1 isoform 3 (UniProt Q8N5J2), for which the log2 fold change is 0.061.

For the target MIPEP (UniProt Q99797), the log2 fold change was -0.019.

With MCMBP (UniProt Q9BTE3), the log2 fold change was 0.035.

For the target MFF isoform 2 (UniProt Q9GZY8), the log2 fold change is -0.029.

Consider KLHL12 isoform 2 (UniProt Q53G59), for which the log2 fold change is -0.049.

Turning to MAST2 (UniProt Q6P0Q8), the log2 fold change was 0.027.

Turning to MLST8 (UniProt Q9BVC4), the log2 fold change was 0.037.
